Laboratory results as given in article PMC11006913.
Numbering of substitutions follows the chain as printed.

What was measured:
Assay in all cases: PBM; 200 nM protein, PBS
Settings in all cases: dsDNA, one strand shown
PITX2 = PITX2 (Homo sapiens, UniProt Q99697 72-157)
SIX6 [1] = target: T1, SIX6 (Homo sapiens, UniProt O95475 114-200, T165P)
T1 sequence: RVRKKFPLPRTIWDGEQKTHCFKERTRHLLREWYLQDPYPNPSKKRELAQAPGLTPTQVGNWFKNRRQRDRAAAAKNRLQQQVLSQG

SIX6 [2] = target: T2, SIX6 (Homo sapiens, UniProt O95475 114-200, T165I)
T2 sequence: T1 sequence with P52I

NKX2-4 [3] = target: T3, NKX2-4 (Homo sapiens, UniProt Q9H2Z4 175-261, P217L)
T3 sequence: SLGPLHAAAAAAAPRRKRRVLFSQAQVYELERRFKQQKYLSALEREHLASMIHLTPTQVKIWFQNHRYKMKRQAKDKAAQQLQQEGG

NKX2-4 [4] = target: T4, NKX2-4 (Homo sapiens, UniProt Q9H2Z4 175-261, T231S)
T4 sequence: T3 sequence with L43P, T57S

NKX2-4 [5] = target: T5, NKX2-4 (Homo sapiens, UniProt Q9H2Z4 175-261)
T5 sequence: T3 sequence with L43P

NKX2-4 [6] = target: T6, NKX2-4 (Homo sapiens, UniProt Q9H2Z4 175-261, R246Q)
T6 sequence: T3 sequence with L43P, R72Q

CRX [7] = target: CRX (Homo sapiens, UniProt O43186 26-111)
CRX [8] = target: CRX (Homo sapiens, UniProt O43186 26-111, E42D)
NKX2-6 = target: T7, NKX2-6 (Homo sapiens, UniProt A6NCS4 118-204)
T7 sequence: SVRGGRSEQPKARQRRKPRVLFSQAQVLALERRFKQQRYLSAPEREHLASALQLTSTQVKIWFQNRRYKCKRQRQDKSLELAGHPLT

CRX (Homo sapiens, UniProt O43186 26-111), sequence (O43186 26-111): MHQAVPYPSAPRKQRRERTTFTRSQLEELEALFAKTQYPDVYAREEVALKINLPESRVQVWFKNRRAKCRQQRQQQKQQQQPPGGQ
CRX (Homo sapiens, UniProt O43186 26-111, E42D), sequence (O43186 26-111 E42D): as the sequence (O43186 26-111) above, with E17D counted along it

AATTAATC
binding signal (PITX2): 12.4 upbm affinity estimate (log intensity, higher = more binding, comparable within an allelic series)

CCAGGTCC
binding signal (SIX6 [1]): 8.71 upbm affinity estimate (log intensity, higher = more binding, comparable within an allelic series) | binding signal (SIX6 [2]): 9.08 upbm affinity estimate (log intensity, higher = more binding, comparable within an allelic series)

CCCCGGCG
binding signal (NKX2-4 [3]): 9.5 upbm affinity estimate (log intensity, higher = more binding, comparable within an allelic series) | binding signal (NKX2-4 [4]): 9.48 upbm affinity estimate (log intensity, higher = more binding, comparable within an allelic series) | binding signal (NKX2-4 [5]): 9.57 upbm affinity estimate (log intensity, higher = more binding, comparable within an allelic series) | binding signal (NKX2-4 [6]): 9.55 upbm affinity estimate (log intensity, higher = more binding, comparable within an allelic series)

ATTAATGC
binding signal (CRX [7]): 11.9 upbm affinity estimate (log intensity, higher = more binding, comparable within an allelic series) | binding signal (CRX [8]): 11.7 upbm affinity estimate (log intensity, higher = more binding, comparable within an allelic series)

AATTAGTG
binding signal (NKX2-6): 11.9 upbm affinity estimate (log intensity, higher = more binding, comparable within an allelic series)

GAGGGGGC
binding signal (CRX [7]): 8.07 upbm affinity estimate (log intensity, higher = more binding, comparable within an allelic series) | binding signal (CRX [8]): 8.05 upbm affinity estimate (log intensity, higher = more binding, comparable within an allelic series)

GGAGCGCA
binding signal (SIX6 [1]): 8.9 upbm affinity estimate (log intensity, higher = more binding, comparable within an allelic series) | binding signal (SIX6 [2]): 8.91 upbm affinity estimate (log intensity, higher = more binding, comparable within an allelic series)
